Compound activity from PubChem BioAssay.
HT1080NT lethal: kills 2HG-producing HT-1080-NT fibrosarcoma cells. HT-1080-NT fibrosarcoma viability, CellTiter-Glo ATP luminescence, 48 h. Potency, µM (titrated, usually from 46.1 µM), for inactives: at the highest dose activity, negative = less viability, hits mostly cytotoxic. 360,000 tested, 1.6% active;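 also: NT is the 2HG producing partner of a matched IDH1 knockdown line; 0% = DMSO-treated cells and -100% = media-only wells without cells; nearly all actives have a fitted effect of over 55% in size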
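Read-out is CellTiter-Glo luminescence after 10 minutes at room temperature, following 48 hours' compound treatment of HT-1080-NT cells (750 cells/well, RPMI, 5% FBS, 37 degrees C).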
KB-V1 cytotox: kills drug-selected multidrug resistant KB-V1 cells. AID 1347076. KB-V1 MDR cells viability, CellTiter-Glo, 72 h. Potency, µM (titrated, usually from 46.1 µM), actives largely listed as cytotoxic. 400,000 tested, 3.4% active; also: nearly all actives have a fitted effect of over 60% in size
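qHTS viability screen in drug-selected KB-V1 MDR cells: 72 h compound treatment at 37 degrees C, ATP luminescence end point.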
KB-3-1 tox: KB-3-1 parental cell cytotoxicity | KB-3-1 viability, CellTiter-Glo ATP luminescence, 72 h | Potency, µM (series often up to 46.1 µM), actives largely listed as cytotoxic | 400,000 tested, 1.4% active; also: nearly all actives have a fitted effect of over 60% in size
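Parental KB-3-1 viability, qHTS format: 72 h compound exposure, 37 °C; CellTiter-Glo; media-only wells and DMSO plates as controls; concentration-effect fits on corrected data.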
HT1080 IDH1KD tx: toxicity to HT-1080 IDH1 knockdown cells (counter line) | HT-1080 IDH1 knockdown viability, ATP luminescence, 48 h | Potency, µM (top dose mostly 46.1 µM), without a hit: at the highest dose activity, negative = toxicity, usual class: cytotoxic | 360,000 tested, 2% active | AID 686971;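 also: 0% = DMSO wells and -100% = cell-free medium wells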
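Using the IDH1-knockdown HT-1080 line run in the same batch and compound series as the NT line, viability after 48 h at 37 °C was determined by CellTiter-Glo luminescence and expressed as % activity.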
* = called active by the depositor. This is a sample that favours compounds with a hit; in the whole collection about 5.7% have one here. Calls follow the shape of the dose curve; as a rule, active = well fitted curve in the direction sought with a large enough effect; inconclusive = small, poorly fitted or top-dose-only effect, or another doubt; inactive = no such curve, though single readings can be large; an effect the other way counts as inactive or inconclusive. Unless noted, % is scaled to controls: 0 for no effect and ±100 for the full control effect; potency is read from the fitted curve at half-maximal effect.

Results for COCCNC(=O)CN1C(=O)COc2ccc(S(=O)(=O)N3CCCC3)cc21 ?
KB-V1 cytotox: inactive; KB-3-1 tox: inactive

What do the screens show for `CCOCC(=O)N1CCN(c2ccc([N+](=O)[O-])cc2)CC1`?
HT1080NT lethal: -1.3%; KB-V1 cytotox: 18.4µM*; KB-3-1 tox: inactive; HT1080 IDH1KD tx: -3.8%

How did O=C(NCc1ccccc1)C(c1cccs1)N(Cc1cccs1)C(=O)c1cnccn1 (stereo unspecified) do in these assays?
HT1080NT lethal: 5.2%; KB-V1 cytotox: 2.59µM*; KB-3-1 tox: inactive; HT1080 IDH1KD tx: -0.5%

How did COc1ccc(NC(=S)Nc2ccccc2)c(OC)c1 do in these assays?
HT1080NT lethal: 1.0%; KB-V1 cytotox: inactive; KB-3-1 tox: inactive; HT1080 IDH1KD tx: -1.4%

Results for O=[N+]([O-])c1ccc(S(=O)(=O)CC2CSc3nc4ccccc4n32)cc1 (stereo unspecified) ?
HT1080NT lethal: 0.4%; KB-V1 cytotox: 2.59µM*; KB-3-1 tox: 1.84µM*; HT1080 IDH1KD tx: -9.5%

Results for CCc1nc2c(cnn2-c2ccc(F)cc2)c(=O)n1-c1ccc(N2CCC(C)CC2)cc1 ?
HT1080NT lethal: 4.6%; KB-V1 cytotox: inactive; KB-3-1 tox: inactive; HT1080 IDH1KD tx: 4.0%

What do the screens show for `c1ccc(-c2cn3c4c(sc3n2)CCCC4)cc1`?
HT1080NT lethal: 11.2µM*; KB-V1 cytotox: inconclusive; KB-3-1 tox: inconclusive; HT1080 IDH1KD tx: inconclusive

What do the screens show for `CN(Cc1ccccc1)c1cc2c(c3c1ccn3C)C1CCC2O1` (stereo unspecified)?
HT1080NT lethal: -26.6%; KB-V1 cytotox: inactive; KB-3-1 tox: inactive; HT1080 IDH1KD tx: inconclusive

Results for CO/N=C1\CCCc2c(C(=O)NN)sc(SC)c21 ?
HT1080NT lethal: 16.4µM*; KB-V1 cytotox: inactive; KB-3-1 tox: inactive; HT1080 IDH1KD tx: 16.4µM*

Results for COc1ccc(OC)c(CNC(=O)NCc2noc3ccc(C)cc23)c1 ?
KB-V1 cytotox: inactive; KB-3-1 tox: inactive

Results for Cc1ccc(C(=O)N/N=C\c2ccc(-c3ccc(Cl)c(Cl)c3)o2)cn1 ?
HT1080NT lethal: 16.4µM*; KB-V1 cytotox: inactive; KB-3-1 tox: inactive; HT1080 IDH1KD tx: 18.4µM*

How did Cc1csc(NC(=O)c2cc3c(s2)CCCC3)n1 do in these assays?
HT1080NT lethal: -21.7%; KB-V1 cytotox: inactive; KB-3-1 tox: inactive; HT1080 IDH1KD tx: -26.2%

What do the screens show for `CN(C)c1ccc(NC(=O)Cn2c(SCc3ccccc3F)nc3cccnc32)cc1`?
KB-V1 cytotox: inactive; KB-3-1 tox: inactive

Results for CCCCn1c(CNC(=O)c2cccs2)nc2ccccc21 ?
HT1080NT lethal: 7.6%; KB-V1 cytotox: inconclusive; KB-3-1 tox: inconclusive; HT1080 IDH1KD tx: -7.4%

What do the screens show for `Cc1ccc(N2CCN(Cc3nnc(-c4ccccc4F)o3)CC2)c(C)c1`?
KB-V1 cytotox: inactive; KB-3-1 tox: inactive

How did CCOC(=O)c1[nH]c(C)c(C(=O)N2CCc3ccccc32)c1C do in these assays?
HT1080NT lethal: inconclusive; KB-V1 cytotox: 0.326µM*; KB-3-1 tox: 0.326µM*; HT1080 IDH1KD tx: 1.03µM*

What do the screens show for `Cc1ccc(CSC(Nc2ccc(F)cc2)=C(C#N)C#N)cc1`?
HT1080NT lethal: inconclusive; KB-V1 cytotox: 13µM*; KB-3-1 tox: inconclusive; HT1080 IDH1KD tx: inconclusive

Results for COc1ccc(-c2cc3ccc(O)c(CN4CCOCC4)c3oc2=O)cc1OC ?
KB-V1 cytotox: inconclusive; KB-3-1 tox: inactive

How did CC(=O)N1c2ccccc2CC1C(=O)N1CCN(c2cc(Cl)ccc2C)CC1 (stereo unspecified) do in these assays?
KB-V1 cytotox: inactive; KB-3-1 tox: inactive

Results for COC(=O)[C@]12CCCCC=C1N(CCc1ccc(OC)c(OC)c1)C(=O)[C@H](CC(=O)NCc1cccc3ccccc13)C2 ?
HT1080NT lethal: inconclusive; KB-V1 cytotox: 20.6µM*; KB-3-1 tox: inactive; HT1080 IDH1KD tx: inconclusive

Results for O=C(CSc1nc2ccccc2nc1Cc1ccccc1F)Nc1cccc(C(F)(F)F)c1 ?
KB-V1 cytotox: inactive; KB-3-1 tox: inactive

Results for O=c1[nH]c2ccc(Cl)cc2c(-c2ccccc2)c1SC(=S)N1CCOCC1 ?
HT1080NT lethal: 16.4µM*; KB-V1 cytotox: inactive; KB-3-1 tox: inactive; HT1080 IDH1KD tx: inconclusive

How did CCCCNC(=S)N/N=C/c1cccc(OCC)c1O do in these assays?
HT1080NT lethal: 28.7%; KB-V1 cytotox: inactive; KB-3-1 tox: inactive; HT1080 IDH1KD tx: 9.4%

What do the screens show for `CSc1nnc(NC(=O)c2nc(S(=O)(=O)Cc3ccccc3F)ncc2Cl)s1`?
HT1080NT lethal: inconclusive; KB-V1 cytotox: inconclusive; KB-3-1 tox: inconclusive; HT1080 IDH1KD tx: 20.6µM*

Results for NC(=Nc1nc(-c2ccccn2)cc2ccccc12)c1ccccn1 ?
HT1080NT lethal: -14.3%; KB-V1 cytotox: 0.731µM*; KB-3-1 tox: inconclusive; HT1080 IDH1KD tx: inconclusive

What do the screens show for `COc1ccccc1-n1cnnc1SCC(=O)NC1CCCCC1`?
HT1080NT lethal: 2.7%; KB-V1 cytotox: inactive; KB-3-1 tox: inactive; HT1080 IDH1KD tx: 8.4%

What do the screens show for `CC(C)(C)c1ccc(OCc2ccc(C(=O)N3CCOCC3)o2)cc1`?
HT1080NT lethal: inconclusive; KB-V1 cytotox: 25.9µM*; KB-3-1 tox: inactive; HT1080 IDH1KD tx: inconclusive

What do the screens show for `COc1ccc(/C=C/c2nnc(NC(=O)COc3ccc(Cl)cc3)s2)cc1`?
KB-V1 cytotox: inactive; KB-3-1 tox: inactive

How did COc1ccc(-c2nc3cc(C(C)C)ccc3o2)cc1NC(=O)c1ccc(C)c(Cl)c1 do in these assays?
KB-V1 cytotox: inactive; KB-3-1 tox: inactive

How did O=C(NCCc1csc(-c2ccc(F)cc2)n1)C(=O)Nc1ccc(Cl)cc1 do in these assays?
KB-V1 cytotox: inactive; KB-3-1 tox: inactive

What do the screens show for `C/C(=N\NC(=O)c1cc(C2CC2)nc2ccccc12)c1ccc(O)cc1O`?
HT1080NT lethal: inconclusive; KB-V1 cytotox: inactive; KB-3-1 tox: inconclusive; HT1080 IDH1KD tx: 4.61µM*

What do the screens show for `CC/C(=N\Nc1ccccc1[N+](=O)[O-])c1ccc(O)cc1`?
HT1080NT lethal: inconclusive; KB-V1 cytotox: inactive; KB-3-1 tox: inactive; HT1080 IDH1KD tx: 20.6µM*

How did CC(=O)Nc1ccc(S(=O)(=O)NNc2ccc([N+](=O)[O-])cc2)cc1 do in these assays?
HT1080NT lethal: inconclusive; KB-V1 cytotox: inactive; KB-3-1 tox: inconclusive; HT1080 IDH1KD tx: 16.4µM*

What do the screens show for `CCOCCCNC(=O)/C(C#N)=C/c1ccccc1F`?
HT1080NT lethal: 12.4%; KB-V1 cytotox: inactive; KB-3-1 tox: inactive; HT1080 IDH1KD tx: 14.9%

How did Cc1cccc(N2CCN(CCCNc3ncnc4onc(-c5ccc(Cl)cc5)c34)CC2C)c1 (stereo unspecified) do in these assays?
KB-V1 cytotox: inconclusive; KB-3-1 tox: inactive

Results for CC1CCN(C(=S)NCCc2ccccc2)CC1 ?
HT1080NT lethal: inconclusive; KB-V1 cytotox: 23.1µM*; KB-3-1 tox: inactive; HT1080 IDH1KD tx: inconclusive

What do the screens show for `O=C(O)CSc1cc(NS(=O)(=O)c2cccc([N+](=O)[O-])c2)c2ccccc2c1O`?
HT1080NT lethal: 13µM*; KB-V1 cytotox: 5.8µM*; KB-3-1 tox: inconclusive; HT1080 IDH1KD tx: 18.4µM*
